Measured values reported in PubChem BioAssay (NCI).
This is part of a sample that, as a whole, favours compounds with a hit. Of some 83,000 tested, about 20% had one in any assay.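 Cells were grown in 96-well plates and exposed to the test compound at a single concentration for 48 hours; results are reported as percent growth, with values below 10 considered active.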 A number with no mark means an inactive call. Activity calls are given as the source filed them.

Each molecule was assayed on HL-60(TB) leukemia (assay: NCI-60 one-dose screen, 48 h (100 = growth as untreated, 0 = no growth, -100 = all killed)). Settings: 10 µM unless noted.
With COc1cc(Br)c(-c2nc(-c3ccccc3)c(-c3ccccc3)n2Cc2ccccc2)cc1OC the growth was 18.6%. COc1ccc2c(c1)c(-c1nc(-c3c[nH]c4ncccc34)cs1)cn2C showed a growth of 63.5%. Nc1c(C(=O)Nc2cccc(Cl)c2)sc2nc3c(cc12)C(O)CCC3 (stereo not given) was tested, and the growth was 2.96% (active). O=C(Nc1ccc2c(c1)OCO2)C(=O)c1c[nH]c2cc(F)ccc12 showed a growth of 53.5%. For COc1ccc2c(c1)CC[C@@H]1[C@@H]2CC[C@]2(C)C3C(=CCC4C(=O)N(c5ccccc5)C(=O)C43)C[C@@H]12 (stereo not given in full), the growth was 81.6%. COc1ccc(-c2nc3sc(-c4ccccc4)c(-c4ccccc4)n3c2/C=C/c2ccc(F)cc2)cc1 showed a growth of 105%. With NC1=NC(c2ccccc2OS(=O)(=O)c2ccc(Br)cc2)n2c(nc3ccccc32)N1 (stereo not given) the growth was 69.7%. With CC1=C(SCCC(=O)OC(C[Se]C2=C(C)C(=O)c3ccccc3C2=O)C(=O)NCCCCCC(=O)OCc2ccccc2)C(=O)c2ccccc2C1=O (stereo not given) the growth was -1.59% (active). Molecule CCC(c1ccc(O)cc1)C(CC)c1ccc(O)c(F)c1 (stereo not given) has a growth of 56.1%. With O=C1C2C(c3cccs3)C=C(c3ccc(Cl)cc3)N2C(=S)N1c1ccccc1 (stereo not given) the growth was 99.8%. Work on N#Cc1cnn(-c2nc3c(Cl)cccc3s2)c1N yielded a growth of 97.7%. O=C(N/N=C\c1ccc(Cl)cc1)C(=O)N/N=C\c1ccc(Cl)cc1 gave a growth of 108%. COc1cc(/C=C2\CN(S(=O)(=O)c3ccc(C)cc3)C/C(=C\c3cc(CN4CCOCC4)c(O)c(OC)c3)C2=O)cc(CN2CCOCC2)c1O was tested, and the growth was -15.5% (active). Molecule COc1ccc(-c2nc(-c3nc4cc(Cl)c(Cl)cc4[nH]3)c3ccccn23)cc1 has a growth of 99.9%. With COc1ccc(-c2cn3ccnc3c(-c3ccc4ncn(C5CCCCC5)c4c3)n2)cc1 the growth was 1.36% (active). In the case of CN1C(=O)N(C)C2Nn3c(s/c(=C\c4ccccc4)c3=O)=NC21 (stereo not given), the growth is reported as 95.2%. CCNCc1ccccc1 gave a growth of 101%. Cc1nc(N)[nH]c(=O)c1C was tested, and the growth was 218%. For O=C(CCCCCCN1CC(=O)N2[C@@H](C3CCCCC3)c3[nH]c4ccccc4c3C[C@H]2C1=O)NO, the growth was 5.7% (active). CC1(C)Oc2cc3oc(=O)ccc3cc2C[C@@H]1OCCOS(=O)(=O)c1ccc(C#N)cc1 showed a growth of 100%. Cc1cc(=O)oc2cc(O)cc(O)c12 showed a growth of 109%. For COc1cc(OC)c2c(=O)cc(-c3ccccc3)oc2c1, the growth was 72%. CCOC(=O)c1c(C)n2c(=O)cc(C)c3c(OC(C)=O)c(OC(C)=O)cc1c32 was tested, and the growth was 0.923% (active). O=C(NCc1cccnc1)/C(=C\c1ccc(Br)cc1)S(=O)(=O)c1ccccc1 was tested, and the growth was 17.4%. With CCN(CC)CCOc1ccc(/C(=C(\C)c2ccc(F)c(OC)c2)c2ccc(Cl)cc2)cc1 the growth was -27.9% (active). For C/C(=N\Nc1nc(C)cs1)c1cc2ccccc2o1, the growth was 83.4%. In the case of CCCN(CCC)CCCNC(=O)c1cc2c(-c3ccc(OC)c(OC)c3)nn(C)c2s1, the growth is reported as -13.4% (active). With CCN(CC)CCN1C(=O)c2cccc3c(-c4ccc5c(c4)ncn5C4CCCCC4)ccc(c23)C1=O the growth was -15.2% (active). With COc1cc(/C=C/C(=O)c2c(C)oc3nc[nH]c(=O)c23)cc(OC)c1OC the growth was 65.9%. CC1(C)CC[C@]2(C(=O)N3CCOCC3)CC[C@]3(C)C(=CC[C@@H]4[C@@]5(C)CC[C@H](OC(=O)c6cccnc6)C(C)(C)[C@@H]5CC[C@]43C)[C@@H]2C1 was tested, and the growth was 45.4%. CC(C)c1ccc(Nc2n[nH]c(=S)s2)cc1 showed a growth of 97.7%. In the case of CCOC(=O)CNC(=O)Nc1ccc(Oc2ccc(NC(=O)NCC(=O)OCC)cc2)cc1, the growth is reported as 108%. For C[N+]1=C(/C=C/c2ccccc2Cl)C(C)(C)c2ccccc21, the growth was 53.5%. CN(C)c1ccc(/C=C/C2=[N+](C)c3ccccc3C2(C)C)cc1 was tested, and the growth was -18.4% (active). CC(=O)N/C(=C1/OC(C(O)C(O)C(O)CO)CN1C)[P+](c1ccccc1)(c1ccccc1)c1ccccc1 (stereo not given) gave a growth of 97.9%. In the case of Cc1cc(O)c(C(C)C)cc1Cl, the growth is reported as 101%. For O=C(O)CCCc1ccccc1, the growth was 109%. For O=C(/C=C/c1cccc(O)c1)c1cccc(-n2cc(-c3ccc(Cl)cc3)[nH]c2=O)c1, the growth was -6.19% (active). With Cc1ccc(NC(=O)c2nc(S(C)(=O)=O)oc2-c2ccc(F)cc2)cc1Nc1ccc2ncn(C)c(=O)c2c1 the growth was 46.5%. C=C(CO)[C@@H]1CC[C@]2(COC3CCCCO3)CC[C@]3(C)[C@H](CC[C@@H]4[C@@]5(C)C=C(C=O)C(=O)C(C)(C)[C@@H]5CC[C@]43C)[C@@H]12 (stereo not given in full) was tested, and the growth was -59.8% (active).
